Source: PubChem
Most compounds without a hit are left out; they make up all but 1.4% or so of the library.
GALR2 agonist = agonists of human galanin receptor 2 (GALR2); GALR2-expressing cells, agonist activation read-out; hit rate 0.48% among 140,000; activation, % (concentration not given with the values); O43603; AID 803; in the data active = activation above about 5%, passing the limit was not always enough;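 note: 0% = vehicle buffer wells and 100% = reference agonist at full effect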
Target sequence (O43603 whole entry, looked up): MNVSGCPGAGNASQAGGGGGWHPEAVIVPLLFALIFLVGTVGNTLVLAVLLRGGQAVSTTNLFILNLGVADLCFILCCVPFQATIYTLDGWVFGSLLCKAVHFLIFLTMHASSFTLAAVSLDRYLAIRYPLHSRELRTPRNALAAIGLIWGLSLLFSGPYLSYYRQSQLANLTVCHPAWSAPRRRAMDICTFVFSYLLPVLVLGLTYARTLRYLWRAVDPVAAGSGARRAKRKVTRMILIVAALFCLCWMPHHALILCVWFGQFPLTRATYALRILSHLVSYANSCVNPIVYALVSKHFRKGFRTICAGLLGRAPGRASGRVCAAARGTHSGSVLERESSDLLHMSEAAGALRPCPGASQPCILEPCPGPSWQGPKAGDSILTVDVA
S1P2 ag = activates the human S1P2 receptor; O95136; S1P2-expressing cell line, agonist reporter read-out; activation, % at 4.5 µM; hit rate 0.46% among 97,000; in the data active = activation above about 16%;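 note: 0% = vehicle low control and 100% = maximal reference agonist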
Target sequence (O95136 whole entry, looked up): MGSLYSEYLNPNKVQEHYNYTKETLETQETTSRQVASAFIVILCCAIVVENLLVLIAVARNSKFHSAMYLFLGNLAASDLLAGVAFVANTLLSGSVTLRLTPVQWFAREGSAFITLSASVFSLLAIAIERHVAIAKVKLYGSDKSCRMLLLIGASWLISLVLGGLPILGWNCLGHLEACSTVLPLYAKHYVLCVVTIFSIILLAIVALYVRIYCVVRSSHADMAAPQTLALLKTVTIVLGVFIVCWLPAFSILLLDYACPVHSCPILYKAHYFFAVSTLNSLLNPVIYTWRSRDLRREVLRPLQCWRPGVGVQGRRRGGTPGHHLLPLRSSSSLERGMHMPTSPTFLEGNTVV
MT1-MMP txn act = activates MT1-MMP transcription; activation factor at 10 µM; AID 750; hit rate 0.16% among 86,000; HT1080 MT1-MMP promoter luciferase reporter, luminescence, overnight; stronger effect = higher value;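 active = activation factor of at least 2 for MT1-MMP transcription at 10 µM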
S1P2 blocker = S1P2 (human) receptor antagonism. hit rate 0.21% among 97,000. O95136. AID 736. cell-based S1P2 antagonist assay, inhibition at 5 uM. inhibition, % at 5 µM; in the data active = inhibition above about 45%;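 note: CRE beta-lactamase reporter cells expressing human S1P2 stimulated with S1P; 0% = agonist at EC80 alone and 100% = agonist plus reference antagonist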
Smad3 FoxH1 inh = inhibitors of human Smad3 transcription factor binding | hit rate 0.29% among 88,000 | P84022 | TR-FRET Smad3/Dy647-FoxH1 peptide binding, europium anti-His | AID 630 | inhibition, % at 25 µM;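 active = compounds that reduce the energy-transfer binding signal between the protein and its labelled peptide by more than half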;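 note: 0% = Smad3 plus labelled peptide maximal FRET and 100% = peptide-only background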
GALR2 antag = antagonists of human galanin receptor 2 (GALR2) | inhibition, % at 4 µM | GALR2-expressing cells, antagonist mode | O43603 | hit rate 0.39% among 140,000 | AID 828;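 note: cells stimulated with galanin 1-16 at roughly its EC80; 0% = agonist challenge control and 100% = basal control without agonist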
GALR2 blk conf = GALR2 (human) antagonism confirmed. inhibition, % at 4 µM. GALR2-expressing cells, antagonist mode, inhibition. hit rate 60% among 480. shares compounds with GALR2 antag;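 note: cells stimulated with galanin at about its EC80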
BLA inhib ctr = beta-lactamase inhibition, GALR2 counterscreen. CHO NFAT-BLA reporter, beta-lactamase FRET, thapsigargin-stimulated. inhibition, % at 4.2 µM. shares compounds with GALR2 antag. hit rate 36% among 480;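 active = inhibition above the mean inhibition across tested compounds plus 3 SD, cut at about 27% in these data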;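 note: 0% = 500 nM thapsigargin stimulated wells and 100% = unstimulated BSA only wells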
Active calls of the source: *; nt = no result given. Cut-off read from the data, not from the text of the source, unless noted: active = inhibition above about 27%; inactive = the rest.

SMILES | GALR2 agonist | S1P2 ag | MT1-MMP txn act | S1P2 blocker | Smad3 FoxH1 inh | GALR2 antag | GALR2 blk conf | BLA inhib ctr
CCSc1nnc(NC(=O)C(CC)(C(F)(F)F)C(F)(F)F)s1 | -2 | -1 | 0.9 | -3 | 8 | 28* | 2 | -2
O=C(O)/C(Cc1ccnc2ccccc12)=N\O | nt | nt | nt | nt | -14 | nt | nt | nt
C[C@@]12CC[C@H]3c4ccc(O)cc4CC[C@@H]3[C@H]1C/C(=N\O)[C@H]2O | nt | nt | nt | nt | 20 | nt | nt | nt
Nc1nonc1C(=O)NCCNCc1cc(Br)ccc1OCc1ccccc1F | -2 | -3 | 0 | 73* | 0 | 32* | 33* | 52*
CC[C@@H]1C=C(C)C[C@H](C)C[C@H](OC)[C@H]2O[C@@](O)(C(=O)C(=O)N3CCCC[C@H]3C(=O)O[C@H](/C(C)=C/[C@@H]3CC[C@@H](O)[C@H](OC)C3)[C@H](C)[C@@H](O)CC1=O)[C@H](C)C[C@@H]2OC | -1 | nt | nt | nt | nt | 101* | 103* | 104*
COc1ccc(C(=O)N(c2ccccc2)C2C=CS(=O)(=O)C2)cc1 (centres undefined) | -1 | -2 | 1.1 | 21 | 1 | 30* | 22 | 0
CCN(CC(=O)Nc1c(C(=O)OC)[nH]c2ccc(Cl)cc12)c1ccc2c(c1)OCO2 | 0 | -5 | 1.2 | 4 | 10 | 7 | nt | nt
N#CC(C#N)=C1C=CC=CN1/C(=C\c1ccco1)C(=O)c1ccccc1 | 0 | nt | nt | nt | nt | 55* | 79* | 83*
O=C(Nc1ccccc1)c1nnsc1S(=O)c1ccc(Cl)cc1 (centres undefined) | -4 | -6 | nt | 64* | nt | 39* | 35* | 56*
CCCCC(=O)Nc1sc2c(c1C#N)CC(C)(C)OC2 | 0 | nt | nt | nt | nt | 1 | nt | nt
Cn1c(-c2c(N)n(CCc3ccccc3)c3nc4ccccc4nc23)nc2ccccc21 | 0 | -8 | 1.1 | 59* | 16 | 36* | 45* | 54*
N#CC(C#N)=C1C=CC=CN1/C(=C\c1ccco1)C(=O)c1ccc(Br)cc1 | 0 | nt | nt | nt | nt | 65* | 68* | 68*
Cn1c(-c2c(N)n(CCCc3ccccc3)c3nc4ccccc4nc23)nc2ccccc21 | 0 | -13 | 1.3 | 75* | 4 | 38* | 51* | 55*
Nc1c(C(=O)NCCN2CCOCC2)c2nc3ccccc3nc2n1-c1ccc2c(c1)OCO2 | 1 | nt | 0.9 | nt | -3 | -3 | nt | nt
O=C(Nc1ccc(Cl)cc1)c1cccs1 | 0 | -1 | 1.6 | 10 | 11 | 14 | nt | nt
O=C(C#Cc1ccccc1)c1cccc([N+](=O)[O-])c1 | 1 | -12 | 1 | 67* | 4 | 34* | 72* | 75*
CC(C)Oc1cc(O)c2c(c1)OCC=C2CCC(=O)O | nt | nt | nt | nt | 5 | nt | nt | nt
COCCCn1c(Cc2csc(Nc3ccccc3)n2)nnc1SCC(N)=O | -1 | -5 | 1.3 | -12 | 15 | 6 | nt | nt
CCNc1cc2n(c(=O)n1)CCc1cc(OC)c(OC)cc1-2 | -2 | 9 | 1 | -28 | -10 | -5 | nt | nt
CCCCN(C)CCn1c(=S)[nH]c2ncccc2c1=O | -4 | -3 | 1.2 | -6 | -3 | 32* | 10 | -1
N#C[C@@H](N=Nc1ccccc1C(=O)O)C(N)=O | nt | nt | nt | nt | 12 | nt | nt | nt
Nc1c(C(=O)Nc2nc3ccccc3s2)sc2nc(-c3cccs3)ccc12 | 0 | -13 | nt | 73* | nt | 41* | 49* | 49*
CCOc1ccc(Cn2c3ccc(OC)cc3c3nc4ccccc4nc32)cc1 | -2 | nt | nt | nt | nt | 7 | nt | nt
CC(=O)C1=C(c2ccc(Br)cc2)C(=O)c2ccccc2C1=O | -2 | nt | nt | nt | nt | 35* | 26 | 16
Cc1ccc2c(Cl)c(C(=O)Nc3cc(C)on3)sc2c1 | -2 | -3 | 1.3 | 5 | -13 | 29* | 10 | 11
SMILES | GALR2 agonist | S1P2 ag | MT1-MMP txn act | S1P2 blocker | Smad3 FoxH1 inh | GALR2 antag | GALR2 blk conf | BLA inhib ctr
O=C(N[C@]1(C(=O)O)C[C@H]1c1ccccc1)c1ccccc1 | nt | nt | nt | nt | 8 | nt | nt | nt
COC(=O)[C@@]1(Cc2ccc(F)cc2)[C@@H]2C(=CC(=O)[C@H]2CC(=O)C(=O)N(C)C)CN1C(=O)c1ccccc1 | nt | nt | 1.1 | nt | nt | nt | nt | nt
O=c1c(O)c(-c2cccs2)oc2ccc(Cl)cc12 | -2 | -4 | 1.1 | 9 | -3 | 33* | 32* | 42*
C=C(C)CN(CC#N)CC(=C)C | nt | nt | nt | nt | -4 | nt | nt | nt
O=C(Nc1ccccc1)Nc1cc(OCC(F)(F)F)cc(OCC(F)(F)F)c1 | -2 | nt | nt | nt | nt | 27* | 19 | 12
COc1ccc(C)cc1NC(=O)C1CC(=O)N(Cc2ccco2)C1 (centres undefined) | -1 | 1 | 1.1 | 3 | 26 | -3 | nt | nt
O=C(Nc1ccc(S(=O)(=O)N2CCCC2)cc1)c1cccnc1 | -1 | -7 | nt | -4 | nt | 10 | nt | nt
CCn1c2ccc(C)cc2c2nc3cc(C(=O)O)ccc3nc21 | -1 | nt | nt | nt | nt | 28* | 34* | 4
O=C(NCc1cccnc1)/C(=C\c1ccc(-c2ccc(Br)cc2)o1)S(=O)(=O)c1ccccc1 | 0 | nt | nt | nt | nt | 37* | 41* | 27*
CC(C)Cn1c(N)c(C(=O)COC(=O)c2ccncc2)c(=O)n(C)c1=O | -1 | -3 | 1.2 | -13 | 7 | 2 | nt | nt
O=C(c1ccccc1)c1ccc2nc(-c3ccc(NC(=O)c4ccccc4F)cc3)[nH]c2c1 | 4 | -8 | nt | 31 | nt | 39* | 31* | 10
N=c1c(C(=O)NCc2ccco2)cc2c(=O)n3ccccc3nc2n1CC1CCCO1 (centres undefined) | 2 | -5 | 1.2 | -8 | 6 | 11 | nt | nt
C[C@@](N)(/C=C/c1ccccc1)C(=O)O | nt | nt | nt | nt | -12 | nt | nt | nt
O=c1c(Cl)c(NCCCO)cnn1-c1nc2ccccc2[nH]1 | -3 | -4 | 1.1 | 30 | -1 | 36* | 42* | 37*
O=C(OCn1ncc(Cl)c(Cl)c1=O)c1ccc(C(F)(F)F)cc1 | -4 | -10 | nt | 24 | nt | 34* | 43* | 12
NC(=O)CSCc1nc2ccccc2s1 | -3 | -4 | 1.4 | -16 | 15 | 31* | 5 | 2
COc1cc2nc(/C=C/c3ccc(N(C)C)cc3)sc2cc1SC | 5.2* | nt | nt | nt | nt | 52* | 60* | 67*
O=C(C1=NN(c2ccccc2)C2C(=O)N(c3ccccc3Cl)C(=O)C12)c1ccccc1 (centres undefined) | -1 | nt | nt | nt | nt | 29* | 25 | 42*
OC[C@H]1O[C@@H](O)[C@H](N=Cc2ccc3c(c2)OCO3)[C@@H](O)[C@@H]1O | nt | nt | nt | nt | -19 | nt | nt | nt
C[C@@H](CSC(=N)N)C(N)=O | nt | nt | nt | nt | -8 | nt | nt | nt
Cc1ccc(Nc2nc(-c3c(C)nc4ccccn34)cs2)cc1 | -2 | -4 | nt | 23 | nt | 34* | 40* | 59*
C[N+](C)([O-])Cc1cc(-c2ccccc2)ccc1O | nt | nt | nt | nt | 10 | nt | nt | nt
Cc1cc(C2(c3cc(C)c(O)c(C(=O)O)c3)OS(=O)(=O)c3ccccc32)cc(C(=O)O)c1O | nt | nt | nt | nt | 20 | nt | nt | nt
Cc1ccccc1NC1=C/C(=N\S(=O)(=O)c2cccs2)c2ccccc2C1=O | 5 | 8 | nt | 41 | nt | 63* | 44* | 59*
COc1ccc(NC(=O)/C(Cl)=C(/Cl)S(=O)(=O)Cc2ccc(C)cc2)cn1 | 0 | -11 | nt | 90* | 2 | 78* | 93* | 95*
O=C(Nc1ccccc1)Nc1cc(Cl)cc(Cl)c1 | -2 | -4 | 1 | -17 | -1 | 21 | nt | nt
COC(=O)N1[C@H](Cc2ccccc2)C=C[C@]1(C)C(=O)NCc1ccc(C)o1 | nt | nt | 1 | nt | nt | nt | nt | nt
CCOc1ccc(NC(=O)CCN2CCN(S(=O)(=O)c3ccc(OC)cc3)CC2)cc1 | -2 | -3 | nt | 4 | 3 | -2 | nt | nt
